# Results from PMC7862700, “An all-to-all approach to the identification of sequence-specific readers for epigenetic DNA modifications on cytosine”.
# Columns and labels:
# Assay in all cases: DAPPL (digital affinity profiling via proximity ligation, sequencing); 10 mM Tris-HCl pH 7.5, 50 mM NaCl, 1 mM DTT, 4% glycerol, room temperature, 30 min; GST-TFs on glutathione beads, 16-mer random dsDNA library, 0.1% formaldehyde crosslink after washing; high values mean tight binding
# FLI1 = biological target: T1, FLI1 (Homo sapiens, UniProt Q01543 1-452); details: protein: recombinant; tags: N-terminal GST; dsDNA, one strand shown
# T1 sequence: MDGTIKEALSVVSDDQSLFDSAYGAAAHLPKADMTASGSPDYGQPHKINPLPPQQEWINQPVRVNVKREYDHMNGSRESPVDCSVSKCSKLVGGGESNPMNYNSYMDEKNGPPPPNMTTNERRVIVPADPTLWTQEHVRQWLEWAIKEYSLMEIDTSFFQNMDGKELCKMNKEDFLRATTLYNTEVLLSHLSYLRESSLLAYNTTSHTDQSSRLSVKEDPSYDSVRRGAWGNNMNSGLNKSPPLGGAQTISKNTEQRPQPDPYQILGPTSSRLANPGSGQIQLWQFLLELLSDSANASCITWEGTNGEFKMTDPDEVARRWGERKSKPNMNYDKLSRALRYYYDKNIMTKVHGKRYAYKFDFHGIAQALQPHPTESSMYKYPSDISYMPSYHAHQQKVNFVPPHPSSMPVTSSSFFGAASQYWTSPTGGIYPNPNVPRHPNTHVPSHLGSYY
# Summary of the method: (§1)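 Beads coated with glutathione captured GST-fused human transcription factors that had been expressed in yeast, and the factors were then given DNA barcodes and pooled with a tag-only sample. The pools were incubated with 200 nmole of a random double-stranded 16-mer DNA library in Tris/NaCl/DTT/glycerol buffer for 30 min at room temperature, washed, crosslinked with 0.1% formaldehyde and proximity-ligated with BsaI/T4 ligase at 37 °C for 1 h. PCR amplification and Illumina NextSeq500 sequencing came last. Binding signal is each hexamer's read frequency for a factor divided by its frequency for the tag-only sample.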
# ELK1 = biological target: T2, ELK1 (Homo sapiens, UniProt P19419 1-428); details: protein: recombinant; tags: N-terminal GST; dsDNA, one strand shown
# T2 sequence: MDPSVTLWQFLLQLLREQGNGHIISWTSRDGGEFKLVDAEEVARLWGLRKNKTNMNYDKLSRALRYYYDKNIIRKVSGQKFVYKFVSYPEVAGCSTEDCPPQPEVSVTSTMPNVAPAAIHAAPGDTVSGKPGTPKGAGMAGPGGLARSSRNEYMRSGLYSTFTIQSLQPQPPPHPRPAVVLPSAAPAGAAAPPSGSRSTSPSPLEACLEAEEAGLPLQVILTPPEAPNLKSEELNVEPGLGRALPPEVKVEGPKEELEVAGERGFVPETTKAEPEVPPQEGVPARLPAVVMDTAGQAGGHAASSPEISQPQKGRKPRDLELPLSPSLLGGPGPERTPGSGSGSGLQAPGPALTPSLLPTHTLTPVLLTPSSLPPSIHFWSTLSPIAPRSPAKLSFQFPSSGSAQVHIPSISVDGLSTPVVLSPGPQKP
# Summary of the method: as §1
# GABPA = biological target: T3, GABPA (Homo sapiens, UniProt Q06546 1-454); details: protein: recombinant; tags: N-terminal GST; dsDNA, one strand shown
# T3 sequence: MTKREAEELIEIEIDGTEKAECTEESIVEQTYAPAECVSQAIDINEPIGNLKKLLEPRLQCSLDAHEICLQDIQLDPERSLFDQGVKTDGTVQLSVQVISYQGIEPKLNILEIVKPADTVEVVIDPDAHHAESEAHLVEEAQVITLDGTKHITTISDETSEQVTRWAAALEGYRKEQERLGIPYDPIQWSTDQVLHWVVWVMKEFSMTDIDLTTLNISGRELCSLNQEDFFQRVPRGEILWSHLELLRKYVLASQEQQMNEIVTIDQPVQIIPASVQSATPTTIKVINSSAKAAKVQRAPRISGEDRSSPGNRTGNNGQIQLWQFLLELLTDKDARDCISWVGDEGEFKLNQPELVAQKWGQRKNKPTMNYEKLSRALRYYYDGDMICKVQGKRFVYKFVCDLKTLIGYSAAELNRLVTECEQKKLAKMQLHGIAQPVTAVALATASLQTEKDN
# Summary of the method: as §1
# ERG = biological target: T4, ERG (Homo sapiens, UniProt P11308 1-479); details: protein: recombinant; tags: N-terminal GST; dsDNA, one strand shown
# T4 sequence: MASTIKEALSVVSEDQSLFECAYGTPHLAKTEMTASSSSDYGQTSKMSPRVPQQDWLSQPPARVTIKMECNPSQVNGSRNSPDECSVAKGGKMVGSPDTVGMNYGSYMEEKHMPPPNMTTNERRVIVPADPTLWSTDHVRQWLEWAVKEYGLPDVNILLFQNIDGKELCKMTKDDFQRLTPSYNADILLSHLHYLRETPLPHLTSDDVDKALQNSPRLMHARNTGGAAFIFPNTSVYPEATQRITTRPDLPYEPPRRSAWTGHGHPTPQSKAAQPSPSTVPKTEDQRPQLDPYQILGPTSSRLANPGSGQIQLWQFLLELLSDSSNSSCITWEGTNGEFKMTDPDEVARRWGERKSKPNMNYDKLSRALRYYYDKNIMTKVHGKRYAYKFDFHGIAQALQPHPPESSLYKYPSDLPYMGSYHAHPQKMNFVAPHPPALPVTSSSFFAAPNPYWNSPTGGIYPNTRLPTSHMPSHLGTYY
# Summary of the method: as §1
# ELF1 = ELF1 (Homo sapiens, UniProt P32519 1-619); details: protein: recombinant; tags: N-terminal GST; dsDNA, one strand shown
# Sequence of ELF1 (P32519 whole entry): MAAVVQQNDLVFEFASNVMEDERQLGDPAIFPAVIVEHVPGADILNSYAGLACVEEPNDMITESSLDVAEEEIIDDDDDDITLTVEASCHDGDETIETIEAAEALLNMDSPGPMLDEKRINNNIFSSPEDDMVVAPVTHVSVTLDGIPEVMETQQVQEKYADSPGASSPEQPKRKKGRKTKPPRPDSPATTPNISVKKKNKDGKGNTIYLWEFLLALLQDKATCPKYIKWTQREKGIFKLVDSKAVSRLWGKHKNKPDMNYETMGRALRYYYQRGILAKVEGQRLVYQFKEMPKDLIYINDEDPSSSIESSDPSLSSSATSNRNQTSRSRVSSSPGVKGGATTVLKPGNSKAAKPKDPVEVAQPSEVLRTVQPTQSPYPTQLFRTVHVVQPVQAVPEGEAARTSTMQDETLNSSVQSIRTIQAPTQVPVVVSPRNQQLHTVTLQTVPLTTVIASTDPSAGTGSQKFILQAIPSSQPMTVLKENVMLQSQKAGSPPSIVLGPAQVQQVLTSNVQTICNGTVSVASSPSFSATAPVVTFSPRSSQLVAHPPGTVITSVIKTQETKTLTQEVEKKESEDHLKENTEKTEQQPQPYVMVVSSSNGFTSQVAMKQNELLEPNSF
# Summary of the method: as §1
# EHF = biological target: T5, EHF (Homo sapiens, UniProt Q9NZC4 1-300); details: protein: recombinant; tags: N-terminal GST; dsDNA, one strand shown
# T5 sequence: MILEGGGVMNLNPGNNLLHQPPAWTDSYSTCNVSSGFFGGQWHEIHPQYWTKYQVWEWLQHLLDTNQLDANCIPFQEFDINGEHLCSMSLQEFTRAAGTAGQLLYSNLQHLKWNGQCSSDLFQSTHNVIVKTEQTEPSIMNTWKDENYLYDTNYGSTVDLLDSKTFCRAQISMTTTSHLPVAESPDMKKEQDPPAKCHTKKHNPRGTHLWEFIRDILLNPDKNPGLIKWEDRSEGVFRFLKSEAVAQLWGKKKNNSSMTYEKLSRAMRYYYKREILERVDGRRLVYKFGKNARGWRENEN
# Summary of the method: as §1
# SPI1 = SPI1 (Homo sapiens, UniProt P17947 1-270); details: protein: recombinant; tags: N-terminal GST; dsDNA, one strand shown
# Summary of the method: as §1
# SPIB = SPIB (Homo sapiens, UniProt Q01892 1-262); details: protein: recombinant; tags: N-terminal GST; dsDNA, one strand shown
# Sequence of SPIB (Q01892 whole entry): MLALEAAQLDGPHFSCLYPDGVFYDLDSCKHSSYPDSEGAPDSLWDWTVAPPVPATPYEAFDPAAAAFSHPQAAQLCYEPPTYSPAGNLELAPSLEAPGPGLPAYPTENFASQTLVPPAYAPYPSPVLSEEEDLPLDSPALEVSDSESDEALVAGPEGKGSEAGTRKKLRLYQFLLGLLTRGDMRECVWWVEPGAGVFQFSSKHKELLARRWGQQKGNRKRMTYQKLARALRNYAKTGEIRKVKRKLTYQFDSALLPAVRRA
# Summary of the method: as §1
# ELK3 = biological target: T6, ELK3 (Homo sapiens, UniProt P41970 1-407); details: protein: recombinant; tags: N-terminal GST; dsDNA, one strand shown
# T6 sequence: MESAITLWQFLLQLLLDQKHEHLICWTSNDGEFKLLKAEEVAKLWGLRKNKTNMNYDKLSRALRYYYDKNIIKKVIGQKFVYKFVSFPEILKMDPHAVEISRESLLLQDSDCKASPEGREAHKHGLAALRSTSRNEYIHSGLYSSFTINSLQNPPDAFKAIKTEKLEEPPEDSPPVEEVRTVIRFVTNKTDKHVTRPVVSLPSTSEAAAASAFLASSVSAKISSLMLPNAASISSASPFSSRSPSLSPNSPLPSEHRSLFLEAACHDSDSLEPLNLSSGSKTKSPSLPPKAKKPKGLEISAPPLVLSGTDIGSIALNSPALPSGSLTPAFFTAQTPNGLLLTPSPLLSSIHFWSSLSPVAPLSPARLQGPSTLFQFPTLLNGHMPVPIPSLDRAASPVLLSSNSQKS
# Summary of the method: as §1
# FEV = biological target: T7, FEV (Homo sapiens, UniProt Q99581 1-238); details: protein: recombinant; tags: N-terminal GST; dsDNA, one strand shown
# T7 sequence: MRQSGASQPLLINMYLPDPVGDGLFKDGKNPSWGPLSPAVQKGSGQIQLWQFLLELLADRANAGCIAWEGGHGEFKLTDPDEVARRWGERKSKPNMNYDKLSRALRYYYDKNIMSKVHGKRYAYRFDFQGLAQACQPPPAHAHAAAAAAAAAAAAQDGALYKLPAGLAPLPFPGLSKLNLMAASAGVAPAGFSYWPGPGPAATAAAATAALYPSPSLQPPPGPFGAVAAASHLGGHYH
# Summary of the method: as §1
# ETV5 = ETV5 (Homo sapiens, UniProt P41161 1-510); details: protein: recombinant; tags: N-terminal GST; dsDNA, one strand shown
# Sequence of ETV5 (P41161 whole entry): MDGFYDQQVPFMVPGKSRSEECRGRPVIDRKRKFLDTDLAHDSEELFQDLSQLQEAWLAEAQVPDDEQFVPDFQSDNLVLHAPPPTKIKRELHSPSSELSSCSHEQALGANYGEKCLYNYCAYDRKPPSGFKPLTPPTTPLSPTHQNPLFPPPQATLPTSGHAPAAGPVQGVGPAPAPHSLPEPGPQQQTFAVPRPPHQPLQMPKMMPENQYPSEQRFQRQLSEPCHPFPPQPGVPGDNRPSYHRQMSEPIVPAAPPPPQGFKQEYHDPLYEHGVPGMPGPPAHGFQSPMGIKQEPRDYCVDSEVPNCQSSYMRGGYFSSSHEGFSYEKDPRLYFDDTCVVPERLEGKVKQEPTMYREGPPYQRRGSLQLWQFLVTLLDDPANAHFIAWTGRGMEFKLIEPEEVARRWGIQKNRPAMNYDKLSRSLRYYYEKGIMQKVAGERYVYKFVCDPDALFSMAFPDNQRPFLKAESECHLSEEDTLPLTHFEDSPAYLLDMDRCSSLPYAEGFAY
# Summary of the method: as §1
# HSF1 = HSF1 (Homo sapiens, UniProt Q00613 1-529); details: protein: recombinant; tags: N-terminal GST; chain copies: 3; dsDNA, one strand shown
# Sequence of HSF1 (Q00613 whole entry): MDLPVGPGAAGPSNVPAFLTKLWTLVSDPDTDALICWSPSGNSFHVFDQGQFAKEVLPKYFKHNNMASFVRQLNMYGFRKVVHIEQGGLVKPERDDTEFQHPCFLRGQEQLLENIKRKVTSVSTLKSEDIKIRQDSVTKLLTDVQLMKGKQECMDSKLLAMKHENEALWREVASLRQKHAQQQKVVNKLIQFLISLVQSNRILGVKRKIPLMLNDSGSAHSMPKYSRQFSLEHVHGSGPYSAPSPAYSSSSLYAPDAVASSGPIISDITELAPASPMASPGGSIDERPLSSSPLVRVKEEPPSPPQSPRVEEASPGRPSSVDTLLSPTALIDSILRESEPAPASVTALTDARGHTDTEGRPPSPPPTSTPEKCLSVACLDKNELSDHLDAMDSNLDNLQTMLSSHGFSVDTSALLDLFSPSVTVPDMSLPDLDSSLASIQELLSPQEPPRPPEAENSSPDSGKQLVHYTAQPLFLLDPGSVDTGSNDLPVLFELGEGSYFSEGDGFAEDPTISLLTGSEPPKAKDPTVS
# Summary of the method: as §1
# SPIC = biological target: T8, SPIC (Homo sapiens, UniProt Q8N5J4 1-248); details: protein: recombinant; tags: N-terminal GST; dsDNA, one strand shown
# T8 sequence: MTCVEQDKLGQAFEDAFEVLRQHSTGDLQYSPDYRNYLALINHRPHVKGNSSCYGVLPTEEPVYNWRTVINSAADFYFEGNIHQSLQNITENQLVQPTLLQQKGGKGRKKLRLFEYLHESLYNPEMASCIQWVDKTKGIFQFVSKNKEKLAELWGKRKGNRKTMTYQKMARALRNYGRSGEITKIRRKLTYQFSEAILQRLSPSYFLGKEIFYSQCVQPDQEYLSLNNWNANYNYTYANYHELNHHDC
# Summary of the method: as §1
# ELF4 = ELF4 (Homo sapiens, UniProt Q99607 1-663); details: protein: recombinant; tags: N-terminal GST; dsDNA, one strand shown
# Sequence of ELF4 (Q99607 whole entry): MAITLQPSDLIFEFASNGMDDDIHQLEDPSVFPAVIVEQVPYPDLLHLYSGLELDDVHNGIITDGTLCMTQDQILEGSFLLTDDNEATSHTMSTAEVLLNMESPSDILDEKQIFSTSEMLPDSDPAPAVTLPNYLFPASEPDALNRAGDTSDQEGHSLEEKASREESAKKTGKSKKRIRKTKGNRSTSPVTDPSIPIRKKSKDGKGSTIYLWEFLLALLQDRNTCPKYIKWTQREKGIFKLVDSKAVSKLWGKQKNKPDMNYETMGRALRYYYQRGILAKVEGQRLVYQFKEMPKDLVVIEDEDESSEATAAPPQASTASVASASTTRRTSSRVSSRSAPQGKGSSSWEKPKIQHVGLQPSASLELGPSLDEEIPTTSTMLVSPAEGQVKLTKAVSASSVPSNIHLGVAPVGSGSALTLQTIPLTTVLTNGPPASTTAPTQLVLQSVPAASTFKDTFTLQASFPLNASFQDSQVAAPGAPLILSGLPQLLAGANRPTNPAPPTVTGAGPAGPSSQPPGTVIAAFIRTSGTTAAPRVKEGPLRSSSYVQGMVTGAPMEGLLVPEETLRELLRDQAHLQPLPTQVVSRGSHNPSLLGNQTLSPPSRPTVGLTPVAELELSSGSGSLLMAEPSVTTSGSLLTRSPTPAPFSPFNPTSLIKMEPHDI
# Summary of the method: as §1
# ELK4 = biological target: T9, ELK4 (Homo sapiens, UniProt P28324-2 1-405); details: protein: recombinant; tags: N-terminal GST; dsDNA, one strand shown
# T9 sequence: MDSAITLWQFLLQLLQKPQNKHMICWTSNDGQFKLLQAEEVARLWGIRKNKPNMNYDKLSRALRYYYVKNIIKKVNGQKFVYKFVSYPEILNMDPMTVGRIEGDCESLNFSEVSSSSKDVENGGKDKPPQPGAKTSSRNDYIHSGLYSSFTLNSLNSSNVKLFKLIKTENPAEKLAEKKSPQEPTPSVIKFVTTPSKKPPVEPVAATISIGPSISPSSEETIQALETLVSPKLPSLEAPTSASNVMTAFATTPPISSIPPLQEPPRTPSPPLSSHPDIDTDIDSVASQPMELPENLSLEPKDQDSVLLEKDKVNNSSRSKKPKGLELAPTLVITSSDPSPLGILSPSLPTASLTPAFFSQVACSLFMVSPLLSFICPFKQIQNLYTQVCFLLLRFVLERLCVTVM
# Summary of the method: as §1
# ETV2 = biological target: T10, ETV2 (Homo sapiens, UniProt O00321 1-342); details: protein: recombinant; tags: N-terminal GST; dsDNA, one strand shown
# T10 sequence: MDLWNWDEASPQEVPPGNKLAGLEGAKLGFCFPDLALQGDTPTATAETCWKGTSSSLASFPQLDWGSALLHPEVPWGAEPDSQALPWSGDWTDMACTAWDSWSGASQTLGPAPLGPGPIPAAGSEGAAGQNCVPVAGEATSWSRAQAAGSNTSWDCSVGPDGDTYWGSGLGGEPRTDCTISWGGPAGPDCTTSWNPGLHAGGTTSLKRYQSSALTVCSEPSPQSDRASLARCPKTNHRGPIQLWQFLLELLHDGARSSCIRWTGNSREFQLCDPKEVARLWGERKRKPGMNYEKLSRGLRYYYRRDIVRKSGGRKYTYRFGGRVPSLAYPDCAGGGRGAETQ
# Summary of the method: as §1
# ELF3 = biological target: T11, ELF3 (Homo sapiens, UniProt P78545 1-371); details: protein: recombinant; tags: N-terminal GST; dsDNA, one strand shown
# T11 sequence: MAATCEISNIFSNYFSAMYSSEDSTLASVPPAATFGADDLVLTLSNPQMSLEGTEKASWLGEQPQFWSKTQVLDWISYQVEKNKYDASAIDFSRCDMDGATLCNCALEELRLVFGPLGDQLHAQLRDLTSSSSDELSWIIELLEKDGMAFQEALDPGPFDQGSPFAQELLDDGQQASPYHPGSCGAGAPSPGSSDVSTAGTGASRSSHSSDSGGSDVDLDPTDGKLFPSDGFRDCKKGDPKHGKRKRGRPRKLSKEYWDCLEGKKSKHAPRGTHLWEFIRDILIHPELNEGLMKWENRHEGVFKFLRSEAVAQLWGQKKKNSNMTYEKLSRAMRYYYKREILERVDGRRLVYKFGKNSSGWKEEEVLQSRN
# Summary of the method: as §1
# CRX = CRX (Homo sapiens, UniProt O43186 1-299); details: protein: recombinant; tags: N-terminal GST; dsDNA, one strand shown
# Sequence of CRX (O43186 whole entry): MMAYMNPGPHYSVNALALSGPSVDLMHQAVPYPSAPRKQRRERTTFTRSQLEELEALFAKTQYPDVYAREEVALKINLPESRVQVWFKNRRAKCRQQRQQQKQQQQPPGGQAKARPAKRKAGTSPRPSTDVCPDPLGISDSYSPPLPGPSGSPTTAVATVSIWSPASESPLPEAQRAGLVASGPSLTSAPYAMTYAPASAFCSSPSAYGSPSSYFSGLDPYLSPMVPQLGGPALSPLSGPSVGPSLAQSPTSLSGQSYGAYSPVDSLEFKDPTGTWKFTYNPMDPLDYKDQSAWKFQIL
# Summary of the method: as §1
# ETV1 = ETV1 (Homo sapiens, UniProt P50549 1-477); details: protein: recombinant; tags: N-terminal GST; dsDNA, one strand shown
# Sequence of ETV1 (P50549 whole entry): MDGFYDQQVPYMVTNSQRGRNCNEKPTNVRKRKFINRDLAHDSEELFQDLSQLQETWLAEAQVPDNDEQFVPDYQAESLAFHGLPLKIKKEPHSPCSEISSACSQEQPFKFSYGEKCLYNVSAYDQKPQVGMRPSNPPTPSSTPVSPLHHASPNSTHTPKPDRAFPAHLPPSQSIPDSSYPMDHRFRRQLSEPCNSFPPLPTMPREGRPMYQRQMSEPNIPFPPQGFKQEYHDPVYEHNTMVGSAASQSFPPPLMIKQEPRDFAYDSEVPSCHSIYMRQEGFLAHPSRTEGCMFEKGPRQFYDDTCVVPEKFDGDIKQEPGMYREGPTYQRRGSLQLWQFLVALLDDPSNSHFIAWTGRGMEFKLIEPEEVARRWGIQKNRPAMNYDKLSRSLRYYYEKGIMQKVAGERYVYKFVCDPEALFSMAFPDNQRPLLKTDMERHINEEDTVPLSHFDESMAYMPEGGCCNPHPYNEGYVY
# Summary of the method: as §1
sequence,measurement,setting,value
TGGCCT,binding signal,FLI1,"1.59 fold enrichment (6-mer frequency, TF over GST control)"
same,binding signal,ELK1,"1.37 fold enrichment (6-mer frequency, TF over GST control)"
same,binding signal,GABPA,"1.51 fold enrichment (6-mer frequency, TF over GST control)"
same,binding signal,ERG,"1.54 fold enrichment (6-mer frequency, TF over GST control)"
same,binding signal,ELF1,"1.48 fold enrichment (6-mer frequency, TF over GST control)"
same,binding signal,EHF,"1.5 fold enrichment (6-mer frequency, TF over GST control)"
same,binding signal,SPI1,"1.55 fold enrichment (6-mer frequency, TF over GST control)"
same,binding signal,SPIB,"1.48 fold enrichment (6-mer frequency, TF over GST control)"
same,binding signal,ELK3,"1.29 fold enrichment (6-mer frequency, TF over GST control)"
same,binding signal,FEV,"1.54 fold enrichment (6-mer frequency, TF over GST control)"
same,binding signal,ETV5,"1.4 fold enrichment (6-mer frequency, TF over GST control)"
same,binding signal,HSF1,"1.32 fold enrichment (6-mer frequency, TF over GST control)"
same,binding signal,SPIC,"1.26 fold enrichment (6-mer frequency, TF over GST control)"
same,binding signal,ELF4,"1.51 fold enrichment (6-mer frequency, TF over GST control)"
same,binding signal,ELK4,"1.53 fold enrichment (6-mer frequency, TF over GST control)"
same,binding signal,ETV2,"1.46 fold enrichment (6-mer frequency, TF over GST control)"
same,binding signal,ELF3,"1.47 fold enrichment (6-mer frequency, TF over GST control)"
same,binding signal,CRX,"1.31 fold enrichment (6-mer frequency, TF over GST control)"
same,binding signal,ETV1,"1.27 fold enrichment (6-mer frequency, TF over GST control)"
